Screens (PubChem)
TGFb inhibitor = blocks TGF-b signaling. 410,000 compounds, 1.2% hits. Potency, µM (doses to about 46.1 µM), hits mostly inhibitors. HepG2 CAGA-GFP TGF-b/SMAD3 reporter, GFP fluorescence, 18 h; TGF-beta stimulated, 500 pg/mL final; note: nearly all actives have a fitted effect of over 65% in size
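GFP signal (ex488/em500-530) from TGF-beta-stimulated HEPG2 CAGA-GFP cells, 500 pg/mL final, 18 h at 37 degrees C in DMEM plus 1% FBS, normalized to unstimulated and DMSO-stimulated controls.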
ATXN2 expr inh = inhibitors of ATXN2 expression. HEK-293 ATXN2-luciferase reporter, luminescence, 24 h. Potency, µM (titrated, usually from 57 µM), most hits filed as inhibitors. 360,000 compounds, 0.72% hits; note: nearly all actives have a fitted effect of over 55% in size
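ATXN2-luciferase reporter cells (luciferase flanked by upstream and downstream ATXN2 gene portions) were treated 24 h at 37 °C with compounds at up to 57 uM. SteadyGlo luminescence gave expression; GF-AFC fluorescence gave viability.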
HT1080-NT tox = kills 2HG-producing HT-1080-NT fibrosarcoma cells. 360,000 compounds, 1.6% hits. Potency, µM (titrated, usually from 46.1 µM), hits mostly cytotoxic. HT-1080-NT fibrosarcoma viability, CellTiter-Glo ATP luminescence, 48 h;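 note: NT is the 2HG producing partner of a matched IDH1 knockdown line; nearly all actives have a fitted effect of over 55% in size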
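A 48-hour cytotoxicity screen used HT-1080-NT cells plated 2 hours before compound delivery. ATP-based CellTiter-Glo luminescence measured viability, normalized to DMSO and no-cell controls.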
HT1080 IDH1KD tx = HT-1080 IDH1 knockdown cell toxicity (counter line) | AID 686971 | Potency, µM (series often up to 46.1 µM), hits mostly cytotoxic | 360,000 compounds, 2% hits | HT-1080 IDH1 knockdown viability, ATP luminescence, 48 h
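Assay cells: HT-1080 with IDH1 knockdown, 750 per well, RPMI/5% FBS. Exposure: 48 h at 37 °C following 2 h pre-incubation. Read: CellTiter-Glo luminescence; fitted concentration-response, curve class assigned.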
S2 tox = viability counter-screen for ATXN expression inhibitors; Potency, µM (series often up to 56.7 µM), usual class: cytotoxic; AID 651635; S2 cells (HEK-293 line with an ATXN2-luciferase reporter) viability, CellTiter-Fluor protease fluorescence, 24 h; 400,000 compounds, 0.49% hits; note: nearly all actives have a fitted effect of over 40% in size
HepG2 viability = counter-screen for TGF-b inhibitors: cytotoxicity in HepG2 cells; AID 588856; 410,000 compounds, 0.76% hits; HepG2 CAGA-GFP viability, ATP luminescence, 18 h; Potency, µM (highest dose often 46.1 µM), actives largely listed as cytotoxic
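HepG2 CAGA-GFP cells (1000/well, DMEM with 1% FBS) received compound, then TGF-beta at 500 pg/mL final, and were incubated 18 hours at 37 degrees C. Viability was read by CellTiter-Glo luminescence. Media-only wells were set as complete cell-killing and DMSO as no toxicity.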
A number is an active result; 0 = inactive; ? = inconclusive; - = no result given; [ ] = remark or other dose. Compounds with a hit are over-represented: about 3.8% of the library has one in this group of screens. Calls come from the whole dose curve; as a rule, active = well fitted curve in the direction sought with a large enough effect; inconclusive = small, poorly fitted or top-dose-only effect, or another doubt; inactive = no such curve, though single readings can be large; an effect the other way counts as inactive or inconclusive.

SMILES | TGFb inhibitor | ATXN2 expr inh | HT1080-NT tox | HT1080 IDH1KD tx | S2 tox | HepG2 viability
COc1ccc2nc(NC(=O)c3cc(=O)c4ccccc4o3)sc2c1 | 0 | 0 | - | - | 0 | 0
C=C1NN(Cc2ccccc2)C(=O)N1c1ccc(OC)cc1 | 0 | - | - | - | - | 0
Cc1ccccc1NC(=O)c1sc2nc(N3CCOCC3)c3c(c2c1N)CC(C)(C)OC3 | 0 | 0 | - | - | 0 | 0
CCSc1ccc(-c2cc(NC=O)c3ncc(-c4cccc(C(=O)NCCN(C)C)c4)n3c2)cc1 | ? | ? | 18µM | ? | 0 | 0
CCN1CCN(CCNC(=O)c2ccc3c(c2)N(Cc2ccc(F)cc2)C(=O)/C(=C/c2ccccc2)S3)CC1 | ? | ? | 6.5µM | 5.2µM | ? | 0
COc1ccccc1Cc1c(C(C)(C)C)nc2c3ccccc3ccn12 | ? | ? | ? | 13µM | ? | 0
Cc1cccc(NC(=O)c2ccc(C(=O)Nc3cccc(C)c3)nc2)c1 | ? | 0 | ? | 21µM | ? | 0
Cc1ccc2nc(N(CCCN(C)C)C(=O)c3ccc(S(=O)(=O)N4CCc5ccccc5C4)cc3)sc2c1 | ? | ? | ? | 13µM | ? | 0
COc1ccccc1NS(=O)(=O)c1cc(NC(=O)c2ccc(Cl)nc2)ccc1Cl | ? | 20µM | ? | ? | ? | 0
COc1ccc(C(NC(=O)C2CCN(CCOc3ccc(Cl)cc3Cl)CC2)c2ccccc2C)cn1 (stereo not drawn) | ? | ? | 0 | 0 | - | 0
O=C(Cc1nc2ccccc2[nH]1)N1CCC(n2c(C3CCC3)nc3cccnc32)CC1 | - | - | - | - | 0 | -
O=C(CSc1nc(=O)n(Cc2ccco2)c2c1CCC2)NCc1ccc(F)cc1 | 0 | 0 | - | - | ? | 0
Cc1cc(NC(=O)CS(=O)c2cn(Cc3cccc(Cl)c3)c3ccccc23)no1 (stereo not drawn) | 12.6µM | ? | 0 | ? | ? | 0
CC1(C)Cc2nc3sc4c(=O)n(CC(=O)NCc5ccccc5)cnc4c3cc2CO1 | 0 | 0 | 8.91µM | 3.55µM | ? | 0
Clc1ccc(Nc2nnc(Cc3ccncc3)c3ccccc23)cc1 | - | ? | - | - | 0 | -
Cc1cccc(OCCCC(=O)Nc2nc3ccccc3[nH]2)c1 | ? | 13µM | 0 | 0 | 0 | 0
COc1ccc(NC(=O)Cn2ncc(Cl)c(Cl)c2=O)cc1S(=O)(=O)N1CCOCC1 | ? | ? | 0 | 20.6µM | ? | 0
Cc1ccc(NC(=O)CCC(=O)N/N=C/c2ccccc2O)cc1 | 0 | - | ? | ? | ? | 0
COC(=O)c1cccnc1-n1c(=O)c2cccnc2n(CC(=O)Nc2cccc(C)c2)c1=O | 0 | 0 | - | - | 0 | 0
COc1cccc(/C=N/NC(=O)c2cnccn2)c1O | ? | 0 | ? | 16µM | ? | 0
COc1cc(OC)nc(Nc2nc(C(N)Cc3ccc(Cl)cc3)cs2)n1 (stereo not drawn) | ? | 32µM | 23µM | ? | - | 11µM
COc1cccc(/C=N/NC(=O)c2ccoc2C)c1O | ? | ? | ? | 9.2µM | ? | 0
O=C1NC[C@@H](Cc2cccc3ccccc23)N(CCc2cc(C(F)(F)F)cc(C(F)(F)F)c2)C1=O | 13µM | ? | 0 | 0 | - | 0
CCc1ccc(/C=C2/Sc3ccccc3N(CC(=O)NCCCN3CCOCC3)C2=O)cc1 | ? | - | 0 | 0 | ? | 18µM
COc1ccccc1N(C)C | 0 | - | - | - | - | 0
O=C(Cn1cnc2ccccc2c1=O)N1CCN(c2ccccc2)CC1 | 0 | 0 | 0 | 0 | 0 | 0
CCNC(=O)c1c(NC(=O)c2nc(SC)ncc2Cl)sc2c1CCCC2 | 0 | - | - | - | - | 0
